Screening data from PubChem BioAssay.
In the library only some 2.8% were active in any assay of this set; here they are far more common.
Shn3 inh set2 – reduction of Shn3 3'UTR firefly luciferase signal, primary screen, Schnurri-3 inhibitor project, cell-based, Clone20 osteoblasts, set 2; inhibition, % at 12.5 µM; hit rate 0.52% among 360,000; Clone20 osteoblast Shn3 3'UTR firefly luciferase, 24 h;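 active = mean inhibition of at least 75% with every replicate also reaching 75%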;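 note: 0% = median of neutral control wells and 100% = pilot-screen positive control compound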
HIF-2a block – HIF-2a reporter inhibitors, primary screen, luminescence, 786-0 RCC cells. inhibition, % at 18.8 µM. 786-0 RCC cells HIF-2a reporter, luciferase luminescence, overnight. hit rate 0.72% among 360,000;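 active = inhibition of the luminescence signal of 40% or more relative to plate controls, in a single-dose primary screen at 18.75 µM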
Peg3 prom inh – Peg3 promoter-driven luciferase inhibitors, primary screen, cell-based, HeLa, luciferase luminescence; HeLa PEG-Prom luciferase reporter, overnight; inhibition, % at 20 µM; AID 588405, 2011; hit rate 1.7% among 360,000;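 active = inhibition of at least 50% at 20 µM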
PAX8 inh HTS – inhibitors of PAX8-driven TPO luciferase reporter, primary screen, RMG-I cells, single concentration | inhibition, % at 12.6 µM | hit rate 1.2% among 360,000 | SteadyGlo, 24 h;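 active = mean replicate inhibition at least 60% with every replicate also reaching 60%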;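 note: luciferase light reporting Pax8 driven TPO promoter activity; plate controls were median of neutral control wells for no effect and mitoxantrone controls for full effect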
MITF TRPM1 inh – inhibitors of MITF-dependent TRPM1 promoter reporter, primary screen, cell-based, SK-MEL-5, single point, luciferase | AID 488899, 2010 | SK-MEL-5 TRPM1 promoter luciferase, 24 h | hit rate 0.83% among 330,000 | inhibition, % at 12.5 µM;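 active = mean inhibition across replicates of 60% or more, whatever share of single replicates reaches that level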
LMP1 NFkB inh – EBV LMP1-driven NF-kappaB luciferase reporter inhibitors, primary screen, cell-based, luminescence, single point; AID 504558, 2011; LMP1-induced NF-kappaB luciferase reporter cells; hit rate 0.69% among 350,000; inhibition, % at 12.5 µM; in the data active = inhibition above about 41%;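 note: 0% = neutral control wells and 100% = reference inhibitor control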
Starred values were filed as active, the others as inactive; x = not tested or not shown; ! = a repeat was not active.

SMILES | Shn3 inh set2 | HIF-2a block | Peg3 prom inh | PAX8 inh HTS | MITF TRPM1 inh | LMP1 NFkB inh
CCOC(=O)c1c(C)n(C)c2ccc(OCC(O)CNCCc3ccccc3)cc12 (centres undefined) | 7 | 0 | 38 | -9 | -19 | 2
COc1ccc(OC)c(Nc2nc(N)nc(CCl)n2)c1 | 8 | 18 | 18 | 118* | 3 | 6
O=C(C[C@@H]1CC[C@@H](NS(=O)(=O)c2ccccc2)[C@@H](CO)O1)N1CCc2ccccc2C1 | x | x | x | 8 | x | x
Cc1ccc(-c2nc3cccnc3o2)cc1NC(=O)COc1ccc(C(C)(C)C)cc1 | 95* | 13 | 58* | x | -3 | 81*
O=C(N[C@@H]1C/C=C\C[C@@H](CC(=O)N(CCO)Cc2ccccc2)C(=O)NCCOC1=O)OCC1c2ccccc2-c2ccccc21 | 30 | 10 | 1 | x | 3 | -6
CCc1nnc(NC(=O)c2ccc(S(=O)(=O)N3CCCC(C)C3)cc2)s1 (centres undefined) | -24 | 16 | 1 | 2 | -2 | -8
CN1C(=O)c2cc(NC(=O)NC3CCCC3)ccc2OC[C@@H]2O[C@H](CC(=O)O)CC[C@H]21 | x | x | x | 6 | x | x
Cc1ccc(S(=O)(=O)Nc2ccc3c(c2)CC(=O)N([C@@H](C)CO)C[C@@H](C)[C@@H](CN(C)Cc2ccc(C(F)(F)F)cc2)O3)cc1 | x | x | x | 62* | x | x
COc1ccccc1NS(=O)(=O)c1cccc(C(=O)N/N=C/c2ccc([N+](=O)[O-])o2)c1 | 53 | -91 | 14 | 93* | 86* | -55
Cc1cc(N=Cc2c(O)n(-c3ccc4c(c3)OCO4)c(=O)c3ccccc23)ccn1 | 40 | 3 | 8 | 16 | 75* | -2
COc1ccc(NC(=O)Nc2ccc3c(c2)CC(=O)N([C@H](C)CO)C[C@@H](C)[C@@H](CN(C)Cc2ccc(Oc4ccccc4)cc2)O3)cc1 | x | x | x | 103* | x | x
S=C(Nc1ccc(OCc2ccccc2)cc1)Nc1cccc(Cl)c1Cl | -15 | -18 | -10 | -13 | -16 | 74*
COc1ccccc1-c1ccc([C@H]2[C@H](C#N)N[C@@H]2CO)cc1 | x | x | x | -40 | x | x
NC(c1csc(NC(=O)Nc2ccccc2Cl)n1)C1CCCCC1 (centres undefined) | 29 | -18 | 95* | -11 | x | x
C[C@@H]1CN([C@H](C)CO)S(=O)(=O)c2ccc(C#CC3CCCC3)cc2O[C@H]1CN(C)Cc1cccnc1 | x | x | x | 87* | x | x
CCC(=O)Nc1ccc2c(c1)OC[C@H](C)N(CC1CCCCC1)C[C@@H](C)[C@@H](OC)CN(C)C2=O | x | x | x | -5 | x | x
CC1(C)SC2c3ccccc3C(=O)N2[C@@H]1C(=O)NCCCN1CCOCC1 (some centres undefined) | -4 | 16 | 10 | x | -1 | 71*
CC(Nc1nc(N2CCCCC2)nc2ccccc12)c1ccccc1 (centres undefined) | 44 | 25 | 68* | x | 6 | -3
COCC(=O)N1CCC2(CC1)CN(C(=O)NC1CCCC1)[C@@H](CO)c1c2c2ccc(OC)cc2n1C | x | x | x | 68* | x | x
CCOc1ccc(N=Nc2ccc(O)c3ncccc23)cc1 | 90* | 7 | 22 | 35 | 70* | 6
Cc1ccc(N/C(N)=N/c2nc(C)cc(N3CCCCC3)n2)c(C)c1 | 96* | -32 | 91* | 51 | 24 | 15
COc1ccccc1S(=O)(=O)N(C)C[C@@H]1OCc2ccccc2-c2c(n(C)c3ccccc23)C(=O)N([C@H](C)CO)C[C@@H]1C | x | x | x | 21 | x | x
N#C[C@H]1[C@@H](c2ccc(-c3ccccc3)cc2)[C@@H](CO)N1S(=O)(=O)Cc1ccccc1 | x | x | x | 9 | x | x
O=C1C=C(Nc2cccc3cccnc23)c2ccccc2C1=O | -30 | 13 | -17 | -7 | 80* | 3
O=C1C(Cl)=C(NCCCN2CCOCC2)C(=O)c2ccccc21 | -5 | 49* | -49 | 19 | 98* | -12
SMILES | Shn3 inh set2 | HIF-2a block | Peg3 prom inh | PAX8 inh HTS | MITF TRPM1 inh | LMP1 NFkB inh
Cc1ccc(/C=N/NC(=O)c2ccccn2)o1 | -49 | -107 | -111 | 120* | -15 | -10
Oc1ccc(/C=N/Nc2ccnc3cc(Cl)ccc23)c(O)c1O | 7 | -4 | 13 | 8 | -9 | 4
CNC[C@@H]1Oc2ccc(NC(=O)NC(C)C)cc2C(=O)N([C@@H](C)CO)C[C@@H]1C | x | x | x | -14 | x | x
CCC(=O)Nc1ccc(NC(=O)c2oc3ccccc3c2C)cc1 | -19 | 62* | -75 | -17 | -13 | -5
COC(=O)C1(C)CCc2c(ccc3ccccc23)C1=O (centres undefined) | -6 | -180 | -93 | 9 | x | x
Cc1nc2nc(C)c(CCC(=O)NC(C)c3ccc4c(c3)OCCO4)c(C)n2n1 (centres undefined) | -27 | -12 | -11 | -15 | 0 | -1
C[C@H](CO)N1C[C@H](C)[C@H](CN(C)C)Oc2ccc(NC(=O)C3CC3)cc2CC1=O | x | x | x | -27 | x | x
C[C@H](NC(=O)C[C@H]1C[C@H]2c3cc(NC(=O)CN(C)C)ccc3O[C@H]2[C@@H](CO)O1)c1ccccc1 | x | x | x | -9 | x | x
COc1ccccc1COCC(O)CNCCc1ccc(C(F)(F)F)cc1 (centres undefined) | -2 | 9 | -12 | -5 | -9 | 3
O=C(C[C@@H]1C[C@H]2c3cc(NS(=O)(=O)c4ccc(F)cc4)ccc3O[C@H]2[C@H](CO)O1)N1CCOCC1 | x | x | x | 7 | x | x
CC(C)c1ccc(NS(=O)(=O)c2ccc3c(c2)NC(=O)CO3)cc1 | 14 | 17 | 15 | -6 | 10 | -9
COc1ccc(-c2cc(C(=O)Nc3cc(OC)cc(C(=O)Nc4cccc(C(F)(F)F)c4)c3)[nH]n2)cc1 | 8 | -16 | 31 | 72*! | -10 | -13
COc1ccc(S(=O)(=O)N(C)C[C@H]2OCCCC[C@H](C)Oc3ccc(NS(=O)(=O)c4c(C)noc4C)cc3C(=O)N([C@H](C)CO)C[C@H]2C)cc1 | x | x | x | 27 | x | x
COc1ccc(S(=O)(=O)N(C)C[C@@H]2OCCCC[C@H](C)Oc3ccc(NS(=O)(=O)c4ccc(Cl)cc4)cc3C(=O)N([C@@H](C)CO)C[C@@H]2C)cc1 | x | x | x | 64* | x | x
C[C@@H]1CN([C@H](C)CO)C(=O)c2cc(NC(=O)Cc3ccccc3)ccc2O[C@@H](C)CCCCO[C@@H]1CN(C)S(C)(=O)=O | x | x | x | 2 | x | x
CC(C)CCCCCCCCCCCCC(=O)NCC(=O)NC1C(C)OC(Nc2ncnc3nc[nH]c23)C(O)C1O (centres undefined) | 92* | 79* | 100* | 106* | 69* | 92*
